Results filed as inconclusive are left out. Activity calls are given as the source filed them. How the source made its calls, unless noted: active means hit-call score of the fitted dose curve at least 0.9, where 1 is the maximum; inactive means score below 0.9.
Key:
[1] = BSK_3C_VCAM1: BioMAP Diversity Plus: 3C Assay for Vascular cell adhesion molecule 1 (VCAM1) Biomarker Activity (AID 2282999); settings: BioMAP 3C HUVEC, VCAM1 ELISA, cytokine-stimulated; actives raise or lower the signal
Summary of the method: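 Activity fitted in both directions relative to DMSO, with ELISA measurement of the surface marker on primary HUVEC (3C) at 24 h post-treatment; parallel SRB staining (0.1% SRB, TCA-fixed, 560 nm) flagged overt cytotoxicity.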

[2] = BSK_4H_Eotaxin3: BioMAP Diversity Plus: 4H Assay for Eotaxin 3 Biomarker Activity (AID 2283000); settings: primary human endothelial cells (HUVEC); actives raise or lower the signal
Summary of the method: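 ELISA quantitation of CCL26 (Eotaxin-3) protein from chemically dosed human vascular endothelial cells at 24 h; increases and decreases both scored relative to DMSO-treated baseline.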

[3] = target: human Peroxisome Proliferator-activated Receptor alpha (PPARa), PPARA (gene 5465) (UniProt Q07869); assay: ATG_PPARa_TRANS: Attagene TRANS-FACTORIAL HepG2 Assay for human Peroxisome Proliferator-activated Receptor alpha (PPARa) (AID 2283001; active means hit-call score of the fitted dose curve at least 0.9, where 1 is the maximum;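 on AC50: potency for gain of reporter signal over DMSO so agonist or activator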)
Chain of human Peroxisome Proliferator-activated Receptor alpha (PPARa), PPARA (gene 5465) (Q07869 whole entry, looked up, the tested form may be a part): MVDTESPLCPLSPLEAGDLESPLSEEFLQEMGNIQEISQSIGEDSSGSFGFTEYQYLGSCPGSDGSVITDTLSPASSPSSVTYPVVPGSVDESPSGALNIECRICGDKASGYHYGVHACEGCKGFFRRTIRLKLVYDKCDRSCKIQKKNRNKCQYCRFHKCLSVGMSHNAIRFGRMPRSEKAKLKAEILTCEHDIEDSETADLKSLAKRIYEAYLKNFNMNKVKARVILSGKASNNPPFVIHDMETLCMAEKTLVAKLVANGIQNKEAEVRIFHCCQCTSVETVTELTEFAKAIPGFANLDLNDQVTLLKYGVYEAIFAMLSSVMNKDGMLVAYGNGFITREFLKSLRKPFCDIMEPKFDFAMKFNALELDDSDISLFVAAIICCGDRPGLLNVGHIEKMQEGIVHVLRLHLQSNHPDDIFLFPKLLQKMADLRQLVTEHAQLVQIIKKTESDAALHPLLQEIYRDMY
Summary of the method: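 Reporter transcripts quantified by RT-PCR plus capillary electrophoresis after 24 h treatment, fitted upward relative to DMSO. Cells: human HepG2 transiently carrying multiple GAL4-UAS reporter units driven by NR-Gal4 chimeras.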

[4] = target: human Peroxisome Proliferator-activated Receptor delta (PPARd), PPARD (gene 5467) (UniProt Q03181); assay: ATG_PPARd_TRANS: Attagene TRANS-FACTORIAL HepG2 Assay for human Peroxisome Proliferator-activated Receptor delta (PPARd) (AID 2283002; active means hit-call score of the fitted dose curve at least 0.9, where 1 is the maximum)
Chain of human Peroxisome Proliferator-activated Receptor delta (PPARd), PPARD (gene 5467) (Q03181 whole entry, looked up): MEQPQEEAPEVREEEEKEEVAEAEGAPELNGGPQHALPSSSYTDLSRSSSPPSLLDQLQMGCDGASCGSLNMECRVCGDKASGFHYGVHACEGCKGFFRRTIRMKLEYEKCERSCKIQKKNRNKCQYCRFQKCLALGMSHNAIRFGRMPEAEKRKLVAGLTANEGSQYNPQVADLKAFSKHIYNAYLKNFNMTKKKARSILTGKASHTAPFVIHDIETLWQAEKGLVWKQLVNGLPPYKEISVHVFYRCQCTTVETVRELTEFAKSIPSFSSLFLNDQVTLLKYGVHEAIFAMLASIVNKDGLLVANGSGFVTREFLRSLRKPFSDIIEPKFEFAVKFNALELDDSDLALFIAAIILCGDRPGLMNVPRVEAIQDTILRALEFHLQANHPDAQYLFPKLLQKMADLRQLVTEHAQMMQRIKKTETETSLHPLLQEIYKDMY
Summary of the method: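 Cell-based TRANS reporter: HepG2, transient MRTU transfection, 24 h exposure. Readout = reporter mRNA (RT-PCR/CE, 6-FAM). Gain-of-signal fit vs DMSO control.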

[5] = read-out: Intercellular Adhesion Molecule 1 (ICAM1), ICAM1 (gene 3383); assay: BSK_3C_ICAM1: BioMAP Diversity Plus: 3C Assay for Intercellular Adhesion Molecule 1 (ICAM1) Biomarker Activity (AID 2283003); settings: primary human endothelial cells (HUVEC); actives raise or lower the signal
Summary of the method: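 Chemicals are dosed onto primary human umbilical vein endothelium (3C system). After 24 h, ICAM-1 is measured by ELISA, and responses are fitted bidirectionally relative to DMSO.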

[6] = BSK_3C_Proliferation: Cell Proliferation Assessment in the BioMAP Diversity Plus: 3C Assay (AID 2283006); settings: primary human endothelial cells (HUVEC);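 on AC50: potency may reflect either rise or fall in cell number versus DMSO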
Summary of the method: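 Cells (human umbilical vein endothelial, sub-confluent) receive test chemical; after 48 h they are fixed in 10% trichloroacetic acid, stained with 0.1% SRB and read at 560 nm. Activity is referenced to DMSO, fitting increases and decreases.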

[7] = target: Peroxisome proliferator-activated receptor gamma (Homo sapiens) (UniProt P37231); assay: ATG_PPARg_TRANS: Attagene TRANS-FACTORIAL HepG2 Assay for human Peroxisome Proliferator-activated Receptor-gamma (PPARg) (AID 2283007; active means hit-call score of the fitted dose curve at least 0.9, where 1 is the maximum)
Chain of Peroxisome proliferator-activated receptor gamma (Homo sapiens) (P37231 whole entry, looked up, the tested form may be a part): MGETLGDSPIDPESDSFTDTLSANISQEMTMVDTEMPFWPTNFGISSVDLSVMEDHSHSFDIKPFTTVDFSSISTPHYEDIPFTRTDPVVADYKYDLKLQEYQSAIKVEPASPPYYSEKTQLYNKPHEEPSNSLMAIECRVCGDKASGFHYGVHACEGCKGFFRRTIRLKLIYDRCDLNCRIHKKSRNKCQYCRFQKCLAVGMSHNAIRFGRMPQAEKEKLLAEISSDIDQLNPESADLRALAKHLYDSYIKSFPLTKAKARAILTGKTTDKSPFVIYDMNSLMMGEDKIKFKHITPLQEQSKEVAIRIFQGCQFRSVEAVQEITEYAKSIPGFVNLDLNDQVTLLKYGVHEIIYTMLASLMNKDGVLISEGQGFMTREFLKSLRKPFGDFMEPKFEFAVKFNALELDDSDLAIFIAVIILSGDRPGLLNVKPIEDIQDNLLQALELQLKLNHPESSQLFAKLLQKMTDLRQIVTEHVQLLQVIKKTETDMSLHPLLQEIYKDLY
Summary of the method: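 Endpoint reflects upward reporter mRNA change versus DMSO controls. Setup: transiently transfected HepG2, GAL4-UAS reporters driven by chimeric NR-Gal4, 24 h incubation, RT-PCR with capillary electrophoresis read-out.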

[8] = target: Nuclear receptor subfamily 1 group I member 2 (Homo sapiens) (UniProt O75469); assay: ATG_PXR_TRANS: Attagene TRANS-FACTORIAL HepG2 Assay for human Pregnane X Receptor (PXR) (AID 2283008; active means hit-call score of the fitted dose curve at least 0.9, where 1 is the maximum)
Chain of Nuclear receptor subfamily 1 group I member 2 (Homo sapiens) (O75469 whole entry, looked up, the tested form may be a part): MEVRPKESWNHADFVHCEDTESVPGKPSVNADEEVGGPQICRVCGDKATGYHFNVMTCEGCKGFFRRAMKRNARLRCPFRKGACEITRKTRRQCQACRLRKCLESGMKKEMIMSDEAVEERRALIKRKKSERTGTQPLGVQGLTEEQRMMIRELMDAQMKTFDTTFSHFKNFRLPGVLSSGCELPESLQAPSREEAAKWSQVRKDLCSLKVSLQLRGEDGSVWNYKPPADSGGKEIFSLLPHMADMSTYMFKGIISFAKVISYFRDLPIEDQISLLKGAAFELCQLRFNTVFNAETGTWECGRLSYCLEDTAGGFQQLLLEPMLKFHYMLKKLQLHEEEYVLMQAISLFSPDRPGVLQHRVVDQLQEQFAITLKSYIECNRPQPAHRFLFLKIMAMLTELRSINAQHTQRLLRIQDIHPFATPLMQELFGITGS
Summary of the method: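 Transactivation by exogenous PXR–GAL4 fusion measured as reporter transcript induction after 24 h compound treatment of transfected human HepG2 cells. Read-out via RT-PCR and capillary electrophoresis of labelled fragments, fitted upward relative to DMSO.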

[9] = target: human Retinoic Acid Receptor beta (RARb), RARB (gene 5915) (UniProt P10826); assay: ATG_RARb_TRANS: Attagene TRANS-FACTORIAL HepG2 Assay for human Retinoic Acid Receptor beta (AID 2283004; active means hit-call score of the fitted dose curve at least 0.9, where 1 is the maximum)
Chain of human Retinoic Acid Receptor beta (RARb), RARB (gene 5915) (P10826 whole entry, looked up, the tested form may be a part): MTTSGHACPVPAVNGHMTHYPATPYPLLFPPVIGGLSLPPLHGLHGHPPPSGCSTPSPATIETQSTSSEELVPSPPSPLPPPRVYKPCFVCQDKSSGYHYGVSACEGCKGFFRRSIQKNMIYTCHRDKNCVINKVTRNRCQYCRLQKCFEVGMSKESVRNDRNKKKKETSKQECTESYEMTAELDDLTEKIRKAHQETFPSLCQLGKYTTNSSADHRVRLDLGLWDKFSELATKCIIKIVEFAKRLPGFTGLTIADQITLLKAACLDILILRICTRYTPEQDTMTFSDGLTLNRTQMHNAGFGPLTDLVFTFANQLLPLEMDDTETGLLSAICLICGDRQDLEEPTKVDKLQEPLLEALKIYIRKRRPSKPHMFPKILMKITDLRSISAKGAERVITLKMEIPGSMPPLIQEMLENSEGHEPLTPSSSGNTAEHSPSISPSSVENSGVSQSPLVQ
Summary of the method: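 Fluorescent capillary-electrophoresis detection of GAL4-UAS reporter mRNA defines the endpoint, with induction over DMSO-treated wells scored as activity. Transiently transfected human hepatoma HepG2 cells expressing exogenous NR–Gal4 proteins are exposed to test chemicals for 24 h.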

[10] = target: Retinoic acid receptor alpha (Homo sapiens) (UniProt P10276); assay: ATG_RARa_TRANS: Attagene TRANS-FACTORIAL HepG2 Assay for human Retinoic Acid Receptor alpha (RARa) (AID 2283005; active means hit-call score of the fitted dose curve at least 0.9, where 1 is the maximum;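 on AC50: potency for increased reporter signal meaning RARa activation over DMSO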)
Chain of Retinoic acid receptor alpha (Homo sapiens) (P10276 whole entry, looked up, the tested form may be a part): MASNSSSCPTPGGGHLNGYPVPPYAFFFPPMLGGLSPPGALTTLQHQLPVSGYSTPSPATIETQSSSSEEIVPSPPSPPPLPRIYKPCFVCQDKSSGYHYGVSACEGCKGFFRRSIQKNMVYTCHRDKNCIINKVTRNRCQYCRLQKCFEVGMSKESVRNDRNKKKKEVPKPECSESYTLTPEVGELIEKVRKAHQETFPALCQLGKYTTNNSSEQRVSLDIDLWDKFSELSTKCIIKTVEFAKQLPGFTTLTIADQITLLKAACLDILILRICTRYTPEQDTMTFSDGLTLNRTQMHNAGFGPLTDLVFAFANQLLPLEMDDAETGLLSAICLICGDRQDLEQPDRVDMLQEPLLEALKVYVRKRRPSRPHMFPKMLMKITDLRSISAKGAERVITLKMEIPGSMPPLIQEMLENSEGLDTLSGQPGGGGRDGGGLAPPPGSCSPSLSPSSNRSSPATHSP
Summary of the method: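 Reporter transcripts, measured by RT-PCR with fluorescent labeling and capillary electrophoresis after 24 h dosing, reflect activity of an exogenous human RARa–GAL4 fusion in transiently transfected HepG2. Fitted for increase relative to DMSO.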

Measured: AC50

CC(C)C1(C)N=C(c2ncccc2C(=O)O)NC1=O (stereo unspecified)
not listed: [8] | [9] | [10]
inactive: all other assays above

COc1cc(OC)nc(NC(=O)NS(=O)(=O)c2ncccc2OCC(F)(F)F)n1
inactive: [1] | [2] | [3] | [5] | [6] | [7]

COP(=O)(OC)O/C(C)=C/C(=O)N(C)C
not listed: [8] | [9] | [10]
inactive: all other assays above

C=CCOC(=O)C(C)(C)OC(=O)c1cc(-n2c(=O)cc(C(F)(F)F)n(C)c2=O)ccc1Cl
inactive: [1] | [2] | [5] | [6] | [7]

Clc1cccc(C(Cl)(Cl)Cl)n1
not listed: [4] | [9] | [10]
inactive: all other assays above

CCCC(=NOCC)C1=C(O)CC(CC(C)SCC)CC1=O (stereo unspecified)
not listed: [3]
inactive: all other assays above

C=C(C)CN(CC)c1c([N+](=O)[O-])cc(C(F)(F)F)cc1[N+](=O)[O-]
active: [10] 30.2 µM | [6] 33.4 µM
inactive: [1] | [2] | [5] | [9] | [7]

CC(C)(C)C(=O)C(Oc1ccc(Cl)cc1)n1cncn1 (stereo unspecified)
active: [10] 50 µM
not listed: [3] | [8]
inactive: all other assays above

Nc1c(Cl)c(Cl)nc(C(=O)O)c1Cl
inactive: [1] | [2] | [3] | [5] | [6] | [7]

Nc1c(Cl)c(F)nc(OCC(=O)O)c1Cl
not listed: [3] | [4] | [8]
inactive: all other assays above

CSC(=O)c1c(C(F)F)nc(C(F)(F)F)c(C(=O)SC)c1CC(C)C
active: [6] 15.7 µM | [7] 10.9 µM | [8] 1.66 µM
not listed: [3] | [10]
inactive: all other assays above

CNC(=O)N(C)c1nnc(C(C)(C)C)s1
not listed: [3]
inactive: all other assays above

CO/N=C(/C1=NOCCO1)c1ccccc1Oc1ncnc(Oc2ccccc2Cl)c1F
inactive: [1] | [4] | [5] | [7]
active: [2] 27.8 µM | [6] 17.4 µM

CCOP(=S)(OCC)Oc1nc(Cl)n(C(C)C)n1
not listed: [3] | [4] | [8]
inactive: all other assays above

COCC(C)N(C(=O)CCl)c1c(C)csc1C (stereo unspecified)
inactive: [1] | [2] | [3] | [5] | [6]
active: [7] 3.79 µM

O=C(Nc1ccccc1-c1ccc(Cl)cc1)c1cccnc1Cl
active: [7] 10.9 µM
not listed: [3] | [9] | [10]
inactive: all other assays above

CC1(C)CCC(=Cc2ccc(Cl)cc2)C1(O)Cn1cncn1 (stereo unspecified)
not listed: [3] | [4] | [8]
inactive: all other assays above

CCOC(=O)C(C)OC(=O)c1cc(Oc2ccc(C(F)(F)F)cc2Cl)ccc1[N+](=O)[O-] (stereo unspecified)
inactive: [1] | [2] | [5] | [6]
active: [3] 1.57 µM | [7] 14.1 µM

CC(C)N1C(=O)N(c2ccccc2)CSC1=NC(C)(C)C
active: [1] 32 µM | [2] 31.2 µM | [6] 16.4 µM
inactive: [4] | [5] | [7]

COC(=O)N(C(=O)N1CO[C@@]2(C(=O)OC)Cc3cc(Cl)ccc3C2=N1)c1ccc(OC(F)(F)F)cc1
active: [6] 5.55 µM
inactive: [1] | [2] | [4] | [5] | [7]

CCCCOCN(C(=O)CCl)c1c(CC)cccc1CC
active: [1] 27.4 µM | [2] 36.1 µM | [5] 32.2 µM | [6] 28.2 µM | [7] 1.38 µM
inactive: [3]

CCN(CC)C(=O)C(C)Oc1cccc2ccccc12 (stereo unspecified)
active: [2] 10.8 µM | [6] 6.69 µM | [7] 50 µM
inactive: [1] | [4] | [5]

CCNC(=O)NC(=O)C(C#N)=NOC
not listed: [3] | [8] | [9]
inactive: all other assays above

OC(c1ccc(Cl)cc1)(c1ccc(Cl)cc1)C(Cl)(Cl)Cl
active: [1] 14.1 µM | [2] 29.8 µM | [5] 29 µM | [6] 11.6 µM
inactive: [10] | [7] | [8]

CCCCC(O)(Cn1cncn1)c1ccc(Cl)cc1Cl (stereo unspecified)
active: [6] 26.2 µM
not listed: [3] | [9] | [10]
inactive: all other assays above

CCOP(=O)(OCC)Oc1nc(Cl)c(Cl)cc1Cl
active: [2] 30.5 µM | [6] 8.46 µM | [7] 30.8 µM
inactive: [1] | [4] | [5]

COC(=O)NC(=S)Nc1ccccc1NC(=S)NC(=O)OC
inactive: [1] | [2] | [4] | [5] | [6] | [7]

N#Cc1c[nH]cc1-c1cccc2c1OC(F)(F)O2
active: [2] 20 µM | [6] 5.61 µM | [7] 19.5 µM
inactive: [1] | [3] | [5]

CNC(=O)Oc1cccc2ccccc12
active: [2] 20 µM | [6] 22.9 µM
inactive: [1] | [5] | [9] | [10]

Cc1c(COC(=O)[C@@H]2[C@H](/C=C(\Cl)C(F)(F)F)C2(C)C)cccc1-c1ccccc1
active: [6] 12.7 µM
not listed: [3] | [8]
inactive: all other assays above

CC1(C)C(C(=O)OC(C#N)c2cccc(Oc3ccccc3)c2)C1(C)C (stereo unspecified)
active: [10] 13.7 µM | [6] 7.92 µM | [7] 16.9 µM
not listed: [3] | [8]
inactive: all other assays above

COC(=O)NS(=O)(=O)c1ccc(N)cc1
not listed: [4] | [9] | [10]
inactive: all other assays above

CCNP(=S)(OC)O/C(C)=C/C(=O)OC(C)C (stereo unspecified)
active: [10] 22.1 µM | [7] 29.6 µM
not listed: [3] | [4]
inactive: all other assays above

COc1ccc(-c2ccccc2)cc1NNC(=O)OC(C)C
active: [7] 50 µM
not listed: [3] | [4] | [10]
inactive: all other assays above

Clc1nc(Cl)nc(Nc2ccccc2Cl)n1
active: [7] 9.95 µM
inactive: [1] | [2] | [5] | [10] | [6]

CC(C)Nc1nc(Cl)nc(NC(C)C)n1
not listed: [3] | [9] | [10]
inactive: all other assays above

CC1(C)C(C=C(Cl)Cl)C1C(=O)OC(C#N)c1cccc(Oc2ccccc2)c1 (stereo unspecified)
active: [7] 17.9 µM | [8] 9.82 µM
inactive: [1] | [2] | [5] | [9] | [10]

CCSC(=O)N1CCCCCC1
not listed: [3] | [8]
inactive: all other assays above

CC(C)NC(=O)N1CC(=O)N(c2cc(Cl)cc(Cl)c2)C1=O
inactive: [1] | [2] | [5] | [6]
active: [7] 23.4 µM | [8] 10.6 µM

— PubChem BioAssay (EPA / NIEHS)
